# ALOX12 inhib = inhibitors of human 12-lipoxygenase (ALOX12); P18054; purified 12-hLO, xylenol orange hydroperoxide absorbance; Potency, µM (highest dose often 57.1 µM), usual class: inhibitors; actives 0.12% (n = 150,000); AID 1452; note: nearly all actives have a fitted effect of over 55% in size
# Target sequence (P18054 whole entry, looked up): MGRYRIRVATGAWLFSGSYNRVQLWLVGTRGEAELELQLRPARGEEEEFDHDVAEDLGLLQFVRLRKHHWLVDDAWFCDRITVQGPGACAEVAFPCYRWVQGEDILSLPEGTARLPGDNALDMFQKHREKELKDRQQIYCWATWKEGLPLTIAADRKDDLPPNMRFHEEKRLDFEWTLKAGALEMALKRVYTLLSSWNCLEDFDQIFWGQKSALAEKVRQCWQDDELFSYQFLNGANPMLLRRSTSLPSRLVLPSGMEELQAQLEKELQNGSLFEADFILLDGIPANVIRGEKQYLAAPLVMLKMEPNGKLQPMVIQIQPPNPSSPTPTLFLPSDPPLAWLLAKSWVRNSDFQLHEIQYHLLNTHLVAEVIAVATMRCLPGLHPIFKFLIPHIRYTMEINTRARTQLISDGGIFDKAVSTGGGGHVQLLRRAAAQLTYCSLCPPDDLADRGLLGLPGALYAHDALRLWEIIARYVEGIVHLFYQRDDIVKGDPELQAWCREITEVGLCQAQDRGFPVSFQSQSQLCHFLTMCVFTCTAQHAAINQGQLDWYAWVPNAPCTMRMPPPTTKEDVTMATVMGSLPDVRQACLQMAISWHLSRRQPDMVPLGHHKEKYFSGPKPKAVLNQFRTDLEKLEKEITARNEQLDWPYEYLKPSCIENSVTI
#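 Xylenol orange chromogenic assay: hydroperoxide from 12hLO oxidises Fe(II), giving red-shifted Fe(III)-XO absorbance. Conditions: 150 nM enzyme, 40 uM arachidonic acid, 25 mM Hepes pH 7.0, 0.01% Triton X-100, 30 min, room temperature.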
# PNC inhibitor = inhibitors of perinucleolar compartment assembly; actives 3.1% (n = 140,000); PC3M PTB-GFP, PNC prevalence imaging, 16 h; hits give low values; activity change (PNC), negative = inhibition, % at 10 µM;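 active = readout at or below -70, meaning at least 70% loss of cells showing the perinucleolar compartment, a nuclear body marking cancer cells; inconclusive = readout between -30 and a set limit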
#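 Compounds are pinned in duplicate onto adhered PC3M cells stably expressing GFP-tagged PTB and incubated 16 h at 37 C. Cells are then fixed, nuclei stained with Hoechst, and PNC-positive cells counted.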
# ALOX15B inhib = 15-hLO-2 (ALOX15B) enzyme inhibition; actives 0.56% (n = 110,000); purified 15hLO-2, xylenol orange hydroperoxide absorbance; Potency, µM (titrated, usually from 57.1 µM), actives largely listed as inhibitors; AID 881; note: nearly all actives have a fitted effect of over 60% in size
#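 Screening format was qHTS against 50 nM purified 15hLO-2 in Hepes pH 7.5 with detergent. Activity follows hydroperoxide formation from 45 uM arachidonic acid, measured as 573:405 nm absorbance ratio of the ferric-xylenol orange complex.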
# Hits are given with their value; . = inactive; ? = inconclusive; / = no result given; [ ] = remark or other dose. Shown are actives, neighbours in structure and some others; about 3.2% of the full set was active somewhere. Unless noted, calls come from the whole dose curve; as a rule, active = well fitted curve in the direction sought with a large enough effect; inconclusive = small, poorly fitted or top-dose-only effect, or another doubt; inactive = no such curve, though single readings can be large; an effect the other way counts as inactive or inconclusive.
SMILES,ALOX12 inhib,PNC inhibitor,ALOX15B inhib
O=C(Nc1ccc(NC(=O)C2CC2)cn1)c1ccccc1Cl,.,-112,.
CCN(CC)c1ccc(NC(=O)CSc2nc3ccccc3c(=O)n2-c2cc(S(=O)(=O)N(C)C)ccc2C)cc1,.,.,/
Nc1ccccc1C(=O)N(Cc1ccccc1)Cc1ccccc1,.,-100.0,/
O=C(N/N=C/c1ccc(N2CCCCC2)o1)c1ccccc1,.,.,/
Cc1c(NC(=O)C(C)OC(=O)c2cc(-c3cccc4ccccc34)nc3ccccc23)c(=O)n(-c2ccccc2)n1C (stereo unspecified),.,.,/
CCOC(=O)C1=NN(C(=O)Nc2cccc(C(F)(F)F)c2)C2C(=O)N(c3cccc(C(F)(F)F)c3)C(=O)C12 (stereo unspecified),.,.,.
C=CCOc1c(Br)cc(CNc2ccc(NC(=O)C(C)C)c(OC)c2)cc1OCC,.,.,/
Cc1cccc(/C(N)=N/OC(=O)CCc2ccccc2)c1,.,.,.
CCNc1ccc(C(=O)OCC(=O)c2cc(C)n(Cc3ccc4c(c3)OCO4)c2C)cc1[N+](=O)[O-],.,.,/
O=S(=O)(c1ccccc1)N1CCC2(CCN(Cc3nccs3)CC2)CC1,.,/,.
O=C(N1CCN(c2ccccn2)CC1)C(Cl)(Cl)Cl,.,?,/
CCOC(=O)N1CCN(C(=O)c2ccccc2Oc2ccccc2)CC1,.,?,.
Cc1ccc(S(=O)(=O)CCC(=O)OCC(=O)Nc2ncc(Cl)cc2Cl)cc1,.,.,.
COc1cccc(C2CC(=O)Nc3cc4c(cc32)OCCO4)c1OC(C)C (stereo unspecified),.,.,.
CCOC(=O)C1=C(N)OC2=C(C(=O)CCC2)C1c1sccc1C (stereo unspecified),.,.,/
Cc1occc1C(=O)NC(C)c1ccc2c(c1)OCO2 (stereo unspecified),.,?,.
O=C(c1csnn1)N1CCC[C@@]2(CCN(c3ccncc3)C2)C1,.,/,.
C/C(N)=C(/C#N)C(=O)COC(=O)C1CCC(C(C)(C)C)CC1 (stereo unspecified),.,.,.
CCc1nnc(NC(=O)CSc2nnc(-c3ccncc3)n2C)s1,.,-100,/
CCN(CC)c1ccc(/C=N/NC(=O)c2ccco2)cc1,.,-94,/
O=C(CCC1CCCC1)NCc1cccs1,.,.,.
c1coc(CN(Cc2cccs2)Cc2nnnn2C2CCCCC2)c1,.,-100.0,/
CC(C)c1nnc(NC(=O)C2CCCCC2)s1,.,-118,/
O=C(O)c1sccc1SCc1ccc(Cl)cc1Cl,.,.,.
Cc1cc(C)nc(N2CCCC(C(=O)Nc3nnc(C(C)C)s3)C2)n1 (stereo unspecified),.,-100,/
SMILES,ALOX12 inhib,PNC inhibitor,ALOX15B inhib
Cc1ccc(-n2nnnc2CSc2nnc(-c3ccc(O)cc3)o2)cc1,.,.,/
CC(=O)c1ccc(N2CCN(C(C)C(=O)NC3CCCc4ccccc43)CC2)cc1 (stereo unspecified),.,?,/
CC(=O)Nc1ccc(OCC(O)CN2CCN(c3ccc(Cl)cc3)CC2)cc1 (stereo unspecified),.,-100.0,/
Oc1[nH]c(=S)sc1/C=C1\C(c2ccccc2)=Nc2ccccc21,.,?,/
Nc1nn(-c2ccccc2)c(N)c1N=Nc1ccccc1F,.,?,/
O=C(CNC(=O)c1cccs1)NCC(=O)OCc1c(Cl)cccc1Cl,.,.,.
O=C(c1ccco1)N1CCN(C(=O)N2c3ccccc3Sc3ccccc32)CC1,.,-89.2,.
COc1cc(C2=NOC(C(=O)NCc3ccccn3)C2)cc(OC)c1OC (stereo unspecified),.,?,.
CC(=O)S[C@@H]1CC2=CC(=O)CC[C@@]2(C)[C@H]2CC[C@]3(C)[C@H](CC[C@@]34CCC(=O)O4)[C@H]12,.,/,.
COc1ccc(Oc2ncc3nc(-c4ccc(OC)cc4)c(=O)n(Cc4cccs4)c3n2)cc1,.,/,.
O=C1C2C3C=CC(CO)(O3)C2C(=O)N1c1ccc(-c2ccccc2)cc1 (stereo unspecified),?,?,0.4µM
COc1ccc(OC)c(NC(=S)N2CCC(C(O)(c3ccccc3)c3ccccc3)CC2)c1,?,.,/
N#C/C(=C/c1ccc(N2CCCCC2)o1)C(=O)Nc1ccc2ccccc2c1,.,-91.3,/
Cc1nn(-c2ccccc2)c(N)c1N=Nc1ccc(Cl)cc1,?,-92.7,/
CC1(C)NC(=O)N(CCCCOc2cccc(C(F)(F)F)c2)C1=O,.,?,.
COCCn1c(SCC(=O)Nc2nnc(C)s2)nnc1-c1c[nH]c2ccccc12,.,.,.
N[C@@H](Cc1cnc[nH]1)C(=O)O,.,/,.
Cc1cc(NC(=O)CSc2nnc3c(C)cc4c(C)ccc(C)c4n23)no1,.,.,.
Cc1cc(C)n2nc(C(=O)OCC(=O)Nc3ccc4c(c3)OCO4)nc2n1,.,-94,.
CC(/C=C1\N=C(SCc2ccccc2Cl)SC1=O)=C\c1ccccc1,.,.,25µM
CCOc1ccc(C(=O)Nc2ccc3c(c2)OCO3)cc1OCC,.,?,.
Cc1nc2ccccc2c2nc(N)nn12,.,-100,/
CCN1CCCC1Cn1c(-c2ccccc2)nc2c(NCc3ccccc3)nc(C)nc21 (stereo unspecified),.,/,.
CCOC(=O)c1ccc2nc(Nc3nc4ccc(F)cc4s3)sc2c1,.,-107,/
C[C@H](CCC(=O)NN)[C@@H]1CC[C@@H]2[C@H]3CC[C@H]4C[C@@H](O)CC[C@@]4(C)[C@@H]3CC[C@]21C,.[11.4 µM],/,.[11.4 µM]
SMILES,ALOX12 inhib,PNC inhibitor,ALOX15B inhib
O=C(O)CCCNC(=O)c1cccc(C(=O)NCCCC(=O)O)n1,.,.,/
COc1ccc(NC(=O)CN2CCC(Cc3ccccc3)CC2)cc1S(=O)(=O)N1CCOCC1,.,.,/
C[C@@H](O)[C@H]1C(=O)N2C(C(=O)O)=C(S[C@@H]3CN[C@H](C(=O)N(C)C)C3)[C@H](C)[C@H]12,.,/,.
Cc1ccc2[nH]c(=S)cc(C)c2c1,.,.,12.6µM
CC1CC(C)CN(CCOc2ccccc2-c2ccccc2)C1 (stereo unspecified),.,?,/
COc1ccc(-n2nnc3c(SCC(=O)Nc4ccc5c(c4)OCCO5)ncnc32)cc1,.,-83,?
COc1ccc(C(=O)[C@H](Br)[C@H](Br)C(=O)O)cc1,.[11.4 µM],/,.[11.4 µM]
Cn1c(SCC(=O)NC2CCCCC2)nnc1-c1cc2cc(Cl)ccc2o1,.,.,.
O=c1c(CCc2ccccc2)nc2cnc(Oc3ccccc3)nc2n1C1CC1,/,/,.
COc1ccc(S(=O)(=O)N(CC(=O)N2CCN(c3ccccc3)CC2)c2ccccc2)cc1,.,-112,.
CC1CC1c1ccc(/C=C(\C#N)C(=O)Nc2ccc(Cl)cc2)o1 (stereo unspecified),.,-125.2,/
CN(C)c1ccc(-c2noc(C3CCN(S(=O)(=O)c4cccc(Cl)c4)CC3)n2)cc1,.,.,.
CC(=O)c1c(C)[nH]c(C(=O)COc2cc(C)ccc2C(C)C)c1C,.,-86.4,.
CCOc1cc(C(=O)Nc2ccc3c(c2)OCO3)ccc1OCCOc1ccccc1Cl,.,-86.9,.
O=C(CNC(=O)c1cccs1)NCC(=O)OCc1ccccc1Cl,.,-83,.
Cc1ccc(Cl)cc1N1CCN(c2cccc[n+]2C)CC1,.,?,/
Cc1nc2ccccc2c(=O)n1NS(C)(=O)=O,.,-112,.
CN(C)CCCN(C(=O)c1sc2ccccc2c1Cl)c1nc2ccc(F)cc2s1,.,-94,/
Nc1nc(SCc2ccccc2[N+](=O)[O-])c2[nH]cnc2n1,.[11.4 µM],/,.[11.4 µM]
